Assay outcomes from PubChem BioAssay.
14-3-3g Raf = modulators of human 14-3-3 gamma - Raf peptide interaction; inhibition, % at 40 µM; 160,000 compounds, 0.19% hits; P61981; FP, 14-3-3gamma / TMR-pS259-Raf peptide binding; in the data active means inhibition above about 30%
Target sequence (P61981 whole entry, looked up): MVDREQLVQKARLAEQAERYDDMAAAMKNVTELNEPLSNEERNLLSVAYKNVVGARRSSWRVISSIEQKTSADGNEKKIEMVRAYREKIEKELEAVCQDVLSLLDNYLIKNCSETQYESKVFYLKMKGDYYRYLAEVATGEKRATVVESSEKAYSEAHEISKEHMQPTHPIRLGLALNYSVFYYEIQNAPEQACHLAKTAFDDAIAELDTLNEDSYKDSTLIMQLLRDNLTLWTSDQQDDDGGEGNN
Large screens that a line does not name were inactive. The full list was thinned out, with hits kept by preference.

CCOC(=O)CN1C(=O)NC2(CCN(C)CC2)C1=O	none
CCC1(C(=O)c2ccccc2)C2c3cc(Br)ccc3OC(=O)C21C(=O)OC (configuration not stated)	none
Clc1cccc(-n2nnnc2C2(N3CCOCC3)CCCCC2)c1	none
Cc1cc(C)cc(-n2c(C=Cc3cccc([N+](=O)[O-])c3)nc3ccccc3c2=O)c1	none
O=c1[nH]c(=O)n(CCc2ccccc2)c(O)c1C=NCCN1CCNCC1	none
CCCCn1c(=O)c(C(=O)Nc2nc3ccc(Cl)cc3s2)c(O)c2ccccc21	none
CCOC(=O)CC1=C(C(=O)OCC)C2(C(=O)N(C)c3ccccc32)C(C(=O)OC)=C(N)O1 (configuration not stated)	none
O=C(CN1C(=O)CN=C(c2ccccc2)c2cc(Cl)ccc21)Nc1ccccc1Cl	none
CCC1(C(=O)c2ccc(C)cc2)C2c3cc(Br)ccc3OC(=O)C21C(=O)OC (configuration not stated)	14-3-3g Raf 31
CCOC(=O)c1cc(C)sc1N=CC1C(=O)NC(=S)NC1=O	none
Cc1ccc(-n2c(O)c(C=NCCN3CCOCC3)c(=O)[nH]c2=O)cc1	none
O=[N+]([O-])c1nn2cccnc2c1[N+](=O)[O-]	none
CN(N=O)c1ccc(O)c(O)c1	14-3-3g Raf 40
Cc1ccc(-n2c(C=Cc3cc(Br)cs3)nc3ccccc3c2=O)cc1	none
Cc1[nH]c2ccc(I)cc2c1CCN	none
C#CCN(C)[C@@H](C)Cc1ccccc1	none
CCOc1ccc(-n2c(O)c(C=NCCN3CCNCC3)c(=O)[nH]c2=O)cc1	14-3-3g Raf 34
CCOC(=O)C1C2NC(=S)N(c3ccccc3)C1(C)Oc1ccc(Br)cc12 (configuration not stated)	none
C#CCN(C)C(C)Cc1ccccc1 (configuration not stated)	14-3-3g Raf 35
Cc1cc(O)c2c3c(c(=O)oc2c1)CCCC3	none
